Test results reported in PubChem BioAssay (NCATS).
Records with an inconclusive call do not appear. Active and inactive are the calls of the source. Unless noted, calls follow the shape of the dose curve; as a rule, active = well fitted curve in the direction sought with a large enough effect; inconclusive = small, poorly fitted or top-dose-only effect, or another doubt; inactive = no such curve, though single readings can be large; an effect the other way counts as inactive or inconclusive.

Tests used:
[1] = Confirmation and Secondary Assay for Modulators of Hemoglobin Beta Chain Splicing at IVS2 654 locus (AID 910); settings: HeLa EGFP-654 splicing reporter, GFP fluorescence, 48 h; series mostly up to 38.3 µM;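 also: per-well total GFP intensity by laser scanning cytometry after 2-day treatment; % of control where 0% means no effect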
Procedure, shortened: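 HeLa cells stably carrying EGFP interrupted by mutant beta-globin IVS2-654 intron (CMV-driven) were treated with compound for 2 days at 37C; corrected splicing was scored as total peak GFP intensity per well (488 nm excitation, 500-520 nm emission).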

[2] = Confirmation and Secondary Assay for Modulators of Hemoglobin Beta Chain Splicing at IVS2 705 locus (AID 930); settings: HeLa EGFP-705 splicing reporter, GFP fluorescence, 48 h; series mostly up to 38.3 µM;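 also: HeLa cells stably expressing the EGFP-705 splicing reporter; GFP fluorescence per well restored by corrected splicing of the IVS2-705 intron in EGFP; % of control where 0% means no effect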
Procedure, shortened: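 Fluorescence gain (488 nm laser, 500-520 nm PMT) reflects restored correct splicing of a mutant IVS2-705 intron inside EGFP in stably transfected HeLa cells after 2-day compound treatment.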

[3] = qHTS Assay for Lipid Storage Modulators (AID 1519; calls by dose curve; as to activity change, negative = inhibition: % is scaled to controls: 0 for no effect and ±100 for the full control effect); settings: Drosophila S3 cells, BODIPY lipid droplet/cell ratio, laser cytometry, cells loaded with oleic acid; for activity change, negative = inhibition: at 57.5 µM (top of the series)
Procedure, shortened: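 Cells seeded at 5,000 per well were treated with compounds over a concentration series and loaded with oleic acid (400 uM, as added). Lipid droplet fluorescence (488 nm excitation, 500-530 nm channel) was read by laser-scanning cytometry and normalized to 20 uM Triacsin C.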

[4] = molecular target: Rap guanine nucleotide exchange factor 3 (Homo sapiens) (UniProt O95398); experiment: Confirmatory qHTS for agonist of cAMP-regulated guanine nucleotide exchange factor 3 (EPAC1) (AID 1645881); settings: EPAC1 Rap1B BODIPY-GDP exchange fluorescence; series mostly up to 154 µM;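 also: EPAC1 catalysed release of BODIPY-GDP from Rap1B seen as fluorescence loss; 100% = effect of cAMP agonist control; nearly all actives have a fitted effect of over 75% in size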
[5] = molecular target: Rap guanine nucleotide exchange factor 4 (Homo sapiens) (UniProt Q8WZA2); experiment: Confirmatory qHTS for agonist of cAMP-regulated guanine nucleotide exchange factor 4 (EPAC2) (AID 1645884); settings: EPAC2 GEF activity, Rap1B-BODIPY-GDP fluorescence; series mostly up to 154 µM;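 also: nucleotide exchange releases bodipy-GDP from Rap1 and this lowers its fluorescence; % is scaled to controls: 0 for no effect and ±100 for the full control effect; nearly all actives have a fitted effect of over 65% in size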
[6] = molecular target: Lysosomal acid glucosylceramidase (Homo sapiens) (UniProt P04062); experiment: Glucocerebrosidase-p2 (AID 348; in the data active = potency below about 10 µM; also: potency is read from the fitted curve at half-maximal effect); settings: purified GBA, blue fluorogenic substrate, 40 min
Procedure, shortened: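 Compounds titrated from 0.6 nM upwards against 0.2 nM enzyme in pH 5.9 citric acid/KH2PO4, taurocholate, tween-20; blue fluorogenic substrate 80 uM, 40 min room temperature, stopped and read Ex 365/Em 440 for AC50.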

[7] = molecular target: Cytochrome P450 1A2 (Homo sapiens) (UniProt P05177); experiment: p450-cyp1a2 (AID 410; calls by dose curve; also: potency is read from the fitted curve at half-maximal effect); settings: recombinant CYP1A2, luciferin-ME demethylation, luminescence; series mostly up to 57 µM
Procedure, shortened: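 Inhibition was calculated relative to 57 uM furafylline (full inhibition). The reaction used human CYP1A2 at 20nM with Luciferin-ME at its Km, 100uM, driven by an NADPH-regenerating system for 60 min at room temperature.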

[8] = NFAT Signaling Pathway (AID 444; active = well fitted curve in either direction with a large enough effect, not every such curve was filed as active;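 also: carbachol stimulus at about its EC50 of 1 µM final; % is scaled to controls: 0 for no effect and ±100 for the full control effect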); settings: Jurkat NFAT-bla M1, carbachol, beta-lactamase ratio, 5 h; at 7.69 µM (top of the series) unless noted
Procedure, shortened: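 Jurkat cells carrying an NFAT-driven β-lactamase reporter and co-transfected muscarinic M1 receptor were treated with compound plus carbachol (1 uM final, an EC50 level) for 5 h at 37 °C. CCF4 loading followed for 1 h at RT; 460/530 nm ratio gave %activity.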

[9] = Stat Signaling Pathway (AID 446; active = well fitted curve in either direction with a large enough effect, not every such curve was filed as active;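 also: ME-180 cervical cancer cells given 40 pM IL-6 alongside compound; SIE-controlled beta-lactamase reporter measured as 460/530 nm FRET emission ratio; % is scaled to controls: 0 for no effect and ±100 for the full control effect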); settings: ME-180 (cervical carcinoma) SIE beta-lactamase reporter, IL-6 stimulated, 5 h; at 7.69 µM (top of the series) unless noted
Procedure, shortened: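 IL-6/STAT signaling read in ME-180 cells via an SIE beta-lactamase reporter. Stimulus was 40 pM IL-6 (its AC50) for 5 hrs, so both activation and inhibition register.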

[10] = molecular target: Glucocorticoid receptor (Homo sapiens) (UniProt P04150); experiment: GR-GFP Redistribution (AID 450;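 active = compounds whose dose series gives a full or clear partial fitted curve of increased nuclear translocation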; also: potency is read from the fitted curve at half-maximal effect); settings: U2OS GR-GFP nuclear translocation, laser cytometry, 2 h
[11] = molecular target: Glucocorticoid receptor (Homo sapiens) (UniProt P04150); experiment: GR-EFC Redistribution (AID 451; calls by dose curve; also: potency is read from the fitted curve at half-maximal effect); settings: CHO-K1 GR-EFC translocation, beta-gal luminescence, 2 h
Procedure, shortened: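 CHO-K1 cells stably expressing nuclear-localized β-gal enzyme acceptor and GR fused C-terminally to the enzyme donor fragment; ligand-driven nuclear translocation restores β-gal by complementation. Compounds titrated up to 46 uM final, 2 h at 37 °C; luminescence read.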

[12] = molecular target: Mitogen-activated protein kinase 10 (Mus musculus) (UniProt Q61831); experiment: JNK3 AlphaScreen Assay (AID 530; active = well fitted curve in either direction with a large enough effect, not every such curve was filed as active;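 also: kinase came from lysate of stimulated human HepG2 cells; signal reports phosphorylation of biotinylated GST-cJun 1-79 at Ser73 with 10 µM ATP; % is scaled to controls: 0 for no effect and ±100 for the full control effect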); settings: JNK3 lysate, c-Jun phosphorylation; series mostly up to 57.1 µM
Procedure, shortened: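 JNK3 came from HepG2 lysates pre-activated with IL-1beta and TNF-alpha and phosphorylated biotinylated GST-cJun (1-79) at 10 uM ATP, pH 7.6, room temperature. Compounds were titrated. AlphaScreen signal used anti-phospho-cJun (Ser73) antibody.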

[13] = molecular target: Cytochrome P450 3A4 (Homo sapiens) (UniProt P08684); experiment: qHTS Assay for Inhibitors and Substrates of Cytochrome P450 3A4 (AID 884); settings: recombinant CYP3A4, Luciferin-PPXE luminescence; series mostly up to 57.1 µM; also: nearly all actives have a fitted effect of over 50% in size; also: potency is read from the fitted curve at half-maximal effect
Procedure, shortened: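 20 nM human CYP3A4 with 25 uM Luciferin-PPXE (at KM) in 200 mM KPO4, preincubated 10 min with compound; NADPH regeneration started a 60 min RT reaction. Luciferin detected by luminescence, normalized to 57 uM ketoconazole as full inhibition.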

[14] = molecular target: Cytochrome P450 3A4 (Homo sapiens) (UniProt P08684); experiment: qHTS Assay for Activators of Cytochrome P450 3A4 (AID 885); settings: recombinant CYP3A4, Luciferin-PPXE luminescence, 60 min; series mostly up to 57.1 µM; also: nearly all actives have a fitted effect of over 65% in size
Procedure, shortened: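 Quantitative HTS format: compounds preincubated with 20nM human CYP3A4 and Luciferin-PPXE substrate at KM, reaction started by NADPH regeneration, stopped after 60 min, luciferase luminescence read 20 min later.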

[15] = molecular target: Ubiquitin carboxyl-terminal hydrolase 1 (Homo sapiens) (UniProt O94782); experiment: Inhibitors of USP1/UAF1: Pilot qHTS (AID 504865); settings: purified USP1/UAF1, Ub-rhodamine cleavage fluorescence; series mostly up to 54.9 µM; also: nearly all actives have a fitted effect of over 35% in size; also: potency is read from the fitted curve at half-maximal effect
Procedure, shortened: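 1nM USP1/UAF1 + cpd, 15 min RT; start w/ Ub-Rho 150nM final; kinetic FL 480/540 nm, 6 reads q60 s. Buffer 50mM HEPES pH 7.8, 0.5mM EDTA, 1mM TCEP, 0.01% Tween-20, 0.1 mg/ml BSA.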

[16] = measured here: cell count channel max response
[17] = measured here: lipid channel max response

Cytochrome P450 3A4 (Homo sapiens), sequence (P08684 whole entry, looked up): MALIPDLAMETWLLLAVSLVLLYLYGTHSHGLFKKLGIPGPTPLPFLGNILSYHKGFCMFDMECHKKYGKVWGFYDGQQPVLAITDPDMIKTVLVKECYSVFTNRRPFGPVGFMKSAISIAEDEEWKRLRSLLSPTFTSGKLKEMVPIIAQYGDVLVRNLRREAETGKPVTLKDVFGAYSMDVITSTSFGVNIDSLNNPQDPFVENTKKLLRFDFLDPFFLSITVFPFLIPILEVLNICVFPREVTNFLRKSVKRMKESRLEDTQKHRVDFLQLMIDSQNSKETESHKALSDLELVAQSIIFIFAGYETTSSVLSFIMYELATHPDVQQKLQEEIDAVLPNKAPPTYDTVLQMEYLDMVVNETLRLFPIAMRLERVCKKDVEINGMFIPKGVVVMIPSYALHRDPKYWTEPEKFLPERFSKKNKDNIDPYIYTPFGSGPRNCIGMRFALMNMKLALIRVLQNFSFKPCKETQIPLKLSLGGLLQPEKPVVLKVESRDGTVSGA
Glucocorticoid receptor (Homo sapiens), sequence (P04150 whole entry, looked up, the tested form may be a part): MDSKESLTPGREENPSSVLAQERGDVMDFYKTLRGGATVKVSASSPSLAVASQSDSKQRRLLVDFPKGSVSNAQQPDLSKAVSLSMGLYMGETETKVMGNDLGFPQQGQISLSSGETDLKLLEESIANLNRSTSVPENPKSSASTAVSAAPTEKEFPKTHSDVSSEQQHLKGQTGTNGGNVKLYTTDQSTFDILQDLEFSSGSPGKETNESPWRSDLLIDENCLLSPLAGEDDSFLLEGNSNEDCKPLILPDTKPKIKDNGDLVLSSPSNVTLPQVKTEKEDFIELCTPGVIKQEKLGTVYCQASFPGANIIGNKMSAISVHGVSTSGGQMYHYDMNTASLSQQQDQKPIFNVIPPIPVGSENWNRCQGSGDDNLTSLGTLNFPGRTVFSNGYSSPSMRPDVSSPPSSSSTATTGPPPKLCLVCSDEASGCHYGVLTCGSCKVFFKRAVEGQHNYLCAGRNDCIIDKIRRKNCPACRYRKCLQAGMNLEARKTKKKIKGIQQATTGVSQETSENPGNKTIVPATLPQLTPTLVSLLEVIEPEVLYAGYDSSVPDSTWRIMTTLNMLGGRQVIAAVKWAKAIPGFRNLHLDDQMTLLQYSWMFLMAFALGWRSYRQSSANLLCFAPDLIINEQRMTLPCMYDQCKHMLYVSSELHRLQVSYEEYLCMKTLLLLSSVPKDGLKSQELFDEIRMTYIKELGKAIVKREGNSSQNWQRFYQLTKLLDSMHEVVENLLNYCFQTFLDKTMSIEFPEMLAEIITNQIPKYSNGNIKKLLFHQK
Ubiquitin carboxyl-terminal hydrolase 1 (Homo sapiens), sequence (O94782 whole entry, looked up): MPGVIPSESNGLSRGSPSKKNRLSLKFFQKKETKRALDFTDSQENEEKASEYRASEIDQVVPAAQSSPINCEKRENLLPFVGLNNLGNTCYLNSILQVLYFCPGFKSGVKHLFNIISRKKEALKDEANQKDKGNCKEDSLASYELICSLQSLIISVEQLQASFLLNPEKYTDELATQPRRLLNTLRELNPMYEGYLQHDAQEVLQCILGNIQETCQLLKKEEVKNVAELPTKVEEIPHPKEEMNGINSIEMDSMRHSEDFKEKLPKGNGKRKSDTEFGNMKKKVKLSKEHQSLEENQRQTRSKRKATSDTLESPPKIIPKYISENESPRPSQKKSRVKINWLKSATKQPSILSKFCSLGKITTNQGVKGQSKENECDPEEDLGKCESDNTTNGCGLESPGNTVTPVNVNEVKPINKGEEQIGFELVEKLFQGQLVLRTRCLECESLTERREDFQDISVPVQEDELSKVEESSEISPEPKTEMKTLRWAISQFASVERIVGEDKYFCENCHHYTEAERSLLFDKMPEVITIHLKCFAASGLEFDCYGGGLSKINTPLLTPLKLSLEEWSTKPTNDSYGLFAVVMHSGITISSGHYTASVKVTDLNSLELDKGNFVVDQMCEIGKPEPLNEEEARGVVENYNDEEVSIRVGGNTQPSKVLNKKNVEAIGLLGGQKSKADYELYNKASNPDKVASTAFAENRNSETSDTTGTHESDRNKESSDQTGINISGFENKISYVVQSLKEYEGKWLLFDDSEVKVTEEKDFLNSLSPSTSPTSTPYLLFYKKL
Rap guanine nucleotide exchange factor 3 (Homo sapiens), sequence (O95398 whole entry, looked up): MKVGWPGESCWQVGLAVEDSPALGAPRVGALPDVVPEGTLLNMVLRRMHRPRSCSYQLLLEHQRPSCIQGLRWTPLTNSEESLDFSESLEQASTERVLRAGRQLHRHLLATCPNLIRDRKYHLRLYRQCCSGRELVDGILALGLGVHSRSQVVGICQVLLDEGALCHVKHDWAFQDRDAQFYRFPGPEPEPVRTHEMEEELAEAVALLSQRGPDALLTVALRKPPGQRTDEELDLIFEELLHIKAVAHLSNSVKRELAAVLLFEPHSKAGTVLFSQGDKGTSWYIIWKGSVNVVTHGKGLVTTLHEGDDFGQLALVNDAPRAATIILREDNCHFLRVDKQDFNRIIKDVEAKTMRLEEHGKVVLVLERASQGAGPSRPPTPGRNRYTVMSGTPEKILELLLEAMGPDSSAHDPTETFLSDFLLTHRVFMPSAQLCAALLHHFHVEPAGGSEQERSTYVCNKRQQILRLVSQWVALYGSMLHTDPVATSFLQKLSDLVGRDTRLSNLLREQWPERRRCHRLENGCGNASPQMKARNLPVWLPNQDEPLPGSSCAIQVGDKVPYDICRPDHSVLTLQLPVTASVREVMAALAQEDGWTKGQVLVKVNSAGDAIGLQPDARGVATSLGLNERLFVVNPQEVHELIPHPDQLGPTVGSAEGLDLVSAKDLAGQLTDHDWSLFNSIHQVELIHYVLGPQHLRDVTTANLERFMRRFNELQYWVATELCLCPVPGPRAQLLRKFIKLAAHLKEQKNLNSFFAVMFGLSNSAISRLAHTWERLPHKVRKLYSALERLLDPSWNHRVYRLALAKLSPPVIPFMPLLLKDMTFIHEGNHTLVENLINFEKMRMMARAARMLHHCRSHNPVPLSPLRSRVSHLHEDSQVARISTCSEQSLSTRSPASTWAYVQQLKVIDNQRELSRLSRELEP
Rap guanine nucleotide exchange factor 4 (Homo sapiens), sequence (Q8WZA2 whole entry, looked up): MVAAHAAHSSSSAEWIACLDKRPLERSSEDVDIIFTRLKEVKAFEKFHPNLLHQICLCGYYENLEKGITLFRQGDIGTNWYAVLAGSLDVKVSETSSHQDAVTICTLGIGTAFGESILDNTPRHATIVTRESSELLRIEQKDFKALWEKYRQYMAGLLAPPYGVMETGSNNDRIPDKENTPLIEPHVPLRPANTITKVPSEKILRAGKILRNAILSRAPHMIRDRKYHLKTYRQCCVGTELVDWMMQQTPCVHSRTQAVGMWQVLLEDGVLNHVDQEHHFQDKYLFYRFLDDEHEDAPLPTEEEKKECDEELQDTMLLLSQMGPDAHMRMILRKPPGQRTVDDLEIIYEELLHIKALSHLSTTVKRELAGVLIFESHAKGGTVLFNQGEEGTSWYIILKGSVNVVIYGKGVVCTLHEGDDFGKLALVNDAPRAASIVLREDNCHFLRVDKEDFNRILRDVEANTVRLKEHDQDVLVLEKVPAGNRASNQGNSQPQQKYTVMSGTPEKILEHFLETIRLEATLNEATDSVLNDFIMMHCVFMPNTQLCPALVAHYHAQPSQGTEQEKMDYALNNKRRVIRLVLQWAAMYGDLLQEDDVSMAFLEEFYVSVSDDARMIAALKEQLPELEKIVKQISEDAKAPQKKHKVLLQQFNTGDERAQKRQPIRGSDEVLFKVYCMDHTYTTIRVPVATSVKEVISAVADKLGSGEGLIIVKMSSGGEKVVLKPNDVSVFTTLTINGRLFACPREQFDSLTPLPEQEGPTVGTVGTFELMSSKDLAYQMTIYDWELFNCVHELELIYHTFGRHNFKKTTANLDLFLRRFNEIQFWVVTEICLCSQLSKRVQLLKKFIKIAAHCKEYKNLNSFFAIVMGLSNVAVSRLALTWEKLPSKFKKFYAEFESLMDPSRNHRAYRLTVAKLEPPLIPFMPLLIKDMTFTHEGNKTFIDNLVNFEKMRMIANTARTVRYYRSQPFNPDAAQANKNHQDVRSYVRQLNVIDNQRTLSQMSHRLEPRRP
Lysosomal acid glucosylceramidase (Homo sapiens), sequence (P04062 whole entry, looked up): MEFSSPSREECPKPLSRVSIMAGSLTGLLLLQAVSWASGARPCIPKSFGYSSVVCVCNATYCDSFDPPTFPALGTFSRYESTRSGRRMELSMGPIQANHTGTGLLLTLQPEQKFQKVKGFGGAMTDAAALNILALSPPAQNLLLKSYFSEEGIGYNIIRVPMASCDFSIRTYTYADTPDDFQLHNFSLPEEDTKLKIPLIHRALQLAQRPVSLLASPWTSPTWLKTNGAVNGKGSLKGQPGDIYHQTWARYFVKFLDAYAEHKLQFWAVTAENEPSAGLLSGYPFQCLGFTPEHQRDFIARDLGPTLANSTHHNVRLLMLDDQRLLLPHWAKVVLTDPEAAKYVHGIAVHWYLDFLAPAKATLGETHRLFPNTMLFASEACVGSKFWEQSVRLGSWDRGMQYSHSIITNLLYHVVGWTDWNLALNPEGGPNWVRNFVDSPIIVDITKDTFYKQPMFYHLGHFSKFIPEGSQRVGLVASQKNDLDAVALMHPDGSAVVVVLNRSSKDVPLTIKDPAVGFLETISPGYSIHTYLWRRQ
Cytochrome P450 1A2 (Homo sapiens), sequence (P05177 whole entry, looked up): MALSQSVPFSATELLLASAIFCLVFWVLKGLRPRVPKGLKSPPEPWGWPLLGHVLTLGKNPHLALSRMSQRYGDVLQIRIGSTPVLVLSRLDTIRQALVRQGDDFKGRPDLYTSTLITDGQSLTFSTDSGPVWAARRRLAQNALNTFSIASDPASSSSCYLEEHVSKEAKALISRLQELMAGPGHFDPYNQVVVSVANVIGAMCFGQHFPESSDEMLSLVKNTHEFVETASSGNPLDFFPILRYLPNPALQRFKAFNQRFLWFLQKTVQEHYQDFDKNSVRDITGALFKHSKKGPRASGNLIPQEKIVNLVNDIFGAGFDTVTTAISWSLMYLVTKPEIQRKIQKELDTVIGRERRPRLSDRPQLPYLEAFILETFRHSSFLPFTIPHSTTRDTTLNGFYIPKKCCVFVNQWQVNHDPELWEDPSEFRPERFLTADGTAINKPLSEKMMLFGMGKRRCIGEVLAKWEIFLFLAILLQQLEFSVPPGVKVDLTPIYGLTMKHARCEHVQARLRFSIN

Compound | Potency [1] | outcome [2] | activity change, negative = inhibition [3] | max response [3, 16] [%] | max response [3, 17] [%] | Potency [4] | Potency [5] | Potency [6] | Potency [7] | activity change, negative = inhibition [8] | activity, negative = inhibition [9] | Potency [10] | Potency [11] | Potency [12] | Potency [13] | Potency [14] | Potency [15]
CC(=O)Oc1ccc2c(c1)CCC1C2CC[C@]2(C)C(OC(C)=O)CCC12 (stereo not given in full) | inactive | inactive | -2.53% (inactive) | 4 | 4.34 | inactive | inactive | – | – | – | – | – | – | – | – | – | –
COc1ccccc1CNc1ncnc2ccc(-c3cccnc3)cc12 | inactive | inactive | 3.28% (inactive) | -9.63 | -6.23 | inactive | inactive | > 11.4 µM (inactive) | 0.316 µM (active) | 12.3% (inactive) | -17.2% (inactive) | > 46 µM (inactive) | > 46 µM (inactive) | inactive | 2 µM (active) | inactive | –
N#C/C(=C\c1ccc(O)c(O)c1)C(=O)NCCCCc1ccccc1 | – | – | -2.23% (inactive) | 21.1 | 17.3 | inactive | inactive | – | – | – | – | > 46 µM (inactive) | > 46 µM (inactive) | – | – | – | 35.5 µM (active)
CC1(C)C=CC(=O)[C@]2(C)C1CC(=O)[C@]1(C)C2CC[C@@]2(C)C(c3ccoc3)OC(=O)C3OC321 (stereo not given in full) | inactive | inactive | -11.5% (inactive) | -7.57 | -18.1 | inactive | inactive | – | – | – | – | – | – | – | 2 µM (active) | inactive | inactive
N[C@H](C(=O)O)C(O)C(O)C(O)CO (stereo not given in full) | inactive | inactive | 2.74% (inactive) | -0.517 | 3.07 | inactive | inactive | – | – | – | – | – | – | – | inactive | – | inactive
O=C(O)c1cc(O)c2c(c1)C(=O)c1cc(O)cc(O)c1C2=O | inactive | inactive | 8.22% (inactive) | 22.4 | 36.4 | inactive | inactive | – | – | – | – | – | – | – | – | inactive | 56.2 µM (active)
COc1ccc2c(c1)[C@@]1(C)CCC[C@](C)(CO)C1CC2 (stereo not given in full) | – | – | 8.34% (inactive) | 17.7 | 28.8 | inactive | inactive | – | – | – | – | – | – | – | 10 µM (active) | inactive | –
C=CC(C1=CC(=O)C(OC)=CC1=O)c1ccccc1 (stereo not given) | – | inactive | -14.6% (inactive) | -0.41 | -12.3 | inactive | inactive | – | – | – | – | – | – | – | 20 µM (active) | inactive | 56.2 µM (active)
O=c1c(-c2ccccc2)coc2cc(O)cc(O)c12 | inactive | inactive | 13.9% (inactive) | -5.73 | 7.42 | inactive | inactive | – | – | – | – | – | – | – | 20 µM (active) | inactive | 56.2 µM (active)
